In PubChem BioAssay AID686952 (The Scripps Research Institute Molecular Screening Center, 2013):
The campaign covered roughly 3,200 compounds. About 2,600 (81%) were called active.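 The calls were made as follows: active = activation above the all-compound mean plus 3 SD, ignoring values outside control-based bounds (cut at about 4.8% in these data); inactive = the rest.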 The set was probably picked from earlier hits. A selection follows.

Assay: EDANS-DABCYL substrate optical interference, artefact control for kallikrein-7 zymogen activator project, biochemical, fluorescence intensity, high throughput (AID 686952);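 also: value is the 4 h activation minus the activation read at time zero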
Conditions: no enzyme, 4 h, at 7 µM, hits give high values, solvent 0%, active enzyme control 100%

activation, active:
COCc1cc(=O)oc2cc(NS(=O)(=O)c3ccc(C)cc3)ccc12 70.4%
CC(=O)NN1C(=O)c2ccccc2NC1c1ccccc1 (stereo not drawn) 35.4%
CCC1=C(C(=O)OC)C(c2cc(OC)ccc2OC)C(C#N)=C(N)O1 (stereo not drawn) 32.6%
CCOc1ccc(N2C(=O)CC(N(O)c3ccccc3)C2=O)cc1 (stereo not drawn) 188%
CC1CC(C)CN(S(=O)(=O)c2cccc(C(=O)N3C(=O)c4cccc(N)c4C3=O)c2)C1 (stereo not drawn) 228%
CCN1CCCC1CNC(=O)c1cc2cc(OC)c(OC)cc2[nH]1 (stereo not drawn) 22.6%
Cc1c(C)c2c(OCC(=O)N[C@@H](C(=O)O)c3ccccc3)cc3c(c2oc1=O)CCC(C)(C)O3 49.4%
CN(CCc1ccccn1)S(=O)(=O)c1ccc2c3c(cccc13)C(=O)N2 71.8%
COc1ccc(-c2cn3cccnc3n2)cc1 79.8%
Oc1ccc2ccc3cccc[n+]3c2c1 38.2%
Cc1nc2ccccc2cc1O 4.33%
CC(C)Cc1nc(Nc2ccc(S(=O)(=O)N3CCCC3)cc2)c2nnn(Cc3ccccc3)c2n1 38.6%
CCCCN(CCCC)CC(O)Cn1c2ccccc2c(=O)c2ccccc21 (stereo not drawn) 16.2%
COC(=O)c1c(C)c(C)nc(N)c1C#N 63.7%
O=c1oc2cc(O)ccc2cc1-c1ccc(F)cc1 80.8%
Cc1cc(=O)oc2c3c(cc(OCC(=O)N[C@H](C(=O)O)c4ccccc4)c12)OC(C)(C)CC3 49.3%
CNc1cncc(-c2ccc(NS(C)(=O)=O)cc2)n1 46.5%
O=C(O)c1ccc2c(c1)C(=O)N(c1ccc(/C=C/C(=O)c3ccccc3)cc1)C2=O 722%
COC(=O)c1cc(N2CCNCC2)nc2ccccc12 33.6%
CC(C)(C)C(=O)Nc1ccc(-c2cn3cccnc3n2)cc1 80.3%
CCCN(CC(=O)NC(=O)NC1CCCCC1)CC(=O)Nc1cc(Cl)ccc1Cl 4.93%
CC(=O)Nc1ccc(-c2cn3cccnc3n2)cc1 73.5%
Cc1nc2ccc(N)nc2nc1C 59.7%
Cc1cc(C)c2nc3nc(C)cc(C)c3c(N)c2c1 70.4%
CN(C(=O)COc1ccccc1)c1nnc(-c2ccncc2)s1 107%
N#Cc1nc(-c2cccc3ccccc23)oc1N 76.5%
O=c1c(-c2ccccc2)coc2c(CN3CCOCC3)c(O)ccc12 15.3%
COc1nc(N=C(N)N)nc2c(C)cccc12 20.6%
CCN1CCc2c(C#N)c(NCc3ccccc3)nc(NCCO)c2C1 28.7%
COCc1cc(=O)[nH]c2cc(NC(=O)C(F)(F)F)c(C)cc12 232%
CCOc1c2ccc(C(=O)NCc3ccc4c(c3)OCO4)cc2nn1C 4.67%
Cc1ccc(C2Nc3ccccc3C(=O)N2CCN2CCNC2=O)cc1 (stereo not drawn) 19.4%
CCOCCCNC(=O)c1cc2c(=O)n3ccccc3nc2s1 68.6%
CN(C)CCCn1c(N)c(C#N)c2nc(C#N)c(C#N)nc21 46.2%
CCCc1cc(=O)oc2c(C)c(O)c(CN3CCCCC3)cc12 68.1%
CNc1cncc(-c2cccc(C(=O)N3CCOCC3)c2)n1 37.5%
Cc1cc(S(=O)(=O)c2cc3ccc(O)c(C)c3oc2=O)ccc1F 63.2%
CN1CCCc2cc(C#N)c(=O)[nH]c21 38.1%
CCc1ccc(-c2cc(C(=O)NCc3ccco3)c3ccccc3n2)s1 73.9%
COc1ccc(-c2cc(C(=O)n3cnc4ccccc43)c3ccccc3n2)cc1 53.3%
CCc1nc(Nc2ccc(NC(C)=O)cc2)c2oc3ccccc3c2n1 218%
COC(=O)Cc1cc(=O)oc2c(C)c(O)ccc12 76.7%
COc1ccc2nc(-c3ccccn3)ccc2c1 4.08%
COc1cccc2sc3cc(NCC[C@@H]4CCCN4C)ccc3c(=O)c12 38.3%
CCCCc1cc(=O)oc2cc(C)cc(OCc3nn[nH]n3)c12 29.5%
C/C(=C\c1ccccc1)C1NC(=O)c2c(sc3c2CCCC3)N1 (stereo not drawn) 14.5%
COC(=O)c1cnn2c(C(F)(F)F)cc(-c3ccco3)nc12 35.9%
Cc1coc2c1c(C)cc1oc(=O)c(CC(=O)NCC(=O)N[C@H](C(=O)O)C(C)C)c(C)c12 34.8%
O=C(NCCN1CCOCC1)c1cc(-c2cccs2)nc2ccccc12 31.9%
CC(=O)Nc1nc2ncccn2c1-c1ccc(C(F)(F)F)cc1 41.3%
CCN(CC)CCCNC(=O)c1cc2c(=O)[nH]c3ccc(C)cc3c2s1 12.5%
Cc1cc(C)c(C#N)c(SCC(=O)NN2CC(=O)N(c3ccccc3F)CC2=O)n1 58.1%
C[C@@H]1C(c2ccc(F)cc2)=NN(c2ccc(Br)cc2)[C@H]1C(=O)N1CCOC1=O 26.5%
Cc1cc(N2CCOCC2)nc2ccc(NC(=S)N3CCN(Cc4ccccc4)CC3)cc12 12.7%
COc1cc2c(cc1OC)CC1(CCCCC1)N=C2 44.6%
CCS(=O)(=O)Nc1cc(C(=O)OC)ccc1C(=O)OC 8.19%
Cc1nn(-c2ccccc2)c(C)c1NC(=O)COC(=O)c1cc(Cl)ccc1O 23.3%
CCN1CCN(C(=O)Cn2nc(C)n3c(cc4c(OC)cccc43)c2=O)CC1 29.8%
Cc1c(C)c2c(OCC(=O)NCCCO)cc3c(c2oc1=O)CCC(C)(C)O3 55.7%
CN(C(=O)c1ccccn1)c1nnc(-c2ccccn2)s1 85.1%
CC(=O)Nc1nc(C)c(-c2csc(Nc3ccc(S(N)(=O)=O)cc3)n2)s1 46.5%
CC(=O)N1CCN(C(=O)c2cc(-c3ccc(C)o3)nc3ccccc23)CC1 66.4%
Cc1cc(=O)oc2c3c(cc(OCC(=O)NCCC(=O)N[C@@H](C)C(=O)O)c12)OC(C)(C)CC3 65.1%
CN(C)Cc1c(O)ccc2c(=O)c(-c3ccccc3Cl)coc12 83.7%
CC(=O)Nc1ccc(S(=O)(=O)NCC(=O)OCc2cc(=O)oc3ccc4ccccc4c23)cc1 209%

activation, inactive:
N#CC1=C(N)Oc2c(sc3ccccc23)C1c1ccco1 (stereo not drawn) -21.2%
CCCCCn1c(=O)c(C(=O)OCC)c(Cl)c2ccccc21 -2.49%
CC(C)(C)Nc1c(-c2cccs2)nc2ccccn12 -64.5%
COc1ccc2nc(Nc3nc4cc5c(cc4s3)OCCO5)sc2c1 -11.5%
CCNC(=S)Nc1ccc2c(c1)c(=O)n(C)n2Cc1ccc(Cl)cc1 -1.33%
COc1ccc2c(c1)CCc1cn3ncc(C#N)c3nc1-2 -65.2%
COCC(=O)Nc1nnc(COc2ccccc2)s1 1.67%
O=C(/C=C/c1ccc2c(c1)OCCO2)c1ccc(O)cc1 3.03%
CN(C)CCN1CCN(c2cc(-c3cccc(Cl)c3)nc3ccnn23)CC1 -1.14%
COc1cccc(NC(=O)CN(C)C(=O)/C=C/c2cc(OC)ccc2OC)c1 -114%
CCOC(=O)c1[nH]c2ccc(OC)cc2c1NC(=O)CCN1CCN(Cc2ccccc2)CC1 -3.59%
CCOC(OCC)c1ccc(/C=C\c2nccc(N)n2)cc1 -13.8%
CCC(c1nnnn1Cc1ccco1)N(CCc1ccccc1)Cc1cc2ccc(OC)cc2[nH]c1=O (stereo not drawn) 1.63%
